High-throughput results: PubChem BioAssay, several laboratories
Hits are enriched below; roughly 2.4% of the tested compounds scored in any of these assays.
Pf gamet viab = late stage P. falciparum gametocyte viability inhibitors, primary screen, ATP luminescence, HTS; P. falciparum stage V gametocytes, 24 h; inhibition, % at 10.9 µM; 0.065% of 150,000 active;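 active means inhibition above the mean plus 3 SD of compounds within the control limits, set per campaign, cut at about 38% in these data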;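 further: 0% = DMSO wells and 100% = medium only without gametocytes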
Arbovirus inh = antivirals against arbovirus infection, primary screen, cell-based, full library, 10K replicate subset. AID 1251, 2008. arbovirus infection cell-based antiviral screen. 0.37% of 200,000 active. inhibition, % at 10 µM; in the data active means inhibition above about 30%
MEKK2mut PB1 HTS = MEK5 binding signal on mutant MEKK2 PB1, primary screen, biochemical, multiplex bead flow cytometry, Alexa488-MEK5; Alexa488-MEK5 binding to MEKK2 mutant; percent response, % at 10 µM; 0.35% of 290,000 active; in the data active means percent response above about 24%, passing the limit was not always enough
MEKK3 PB1 HTS = modulators of MEKK3-MEK5 PB1 binding, primary screen, biochemical, wildtype MEKK3, multiplex bead flow cytometry, Alexa488-MEK5 | Mitogen-activated protein kinase kinase kinase 3 (Homo sapiens), Q99759 | binding response (% of control), % at 10 µM | bead-based flow cytometry, Alexa488-MEK5 binding to MEKK3; actives lie on both sides; 0 = blocked by unlabeled MEK5, 100 = vehicle | 1.4% of 290,000 active;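 active means binding response more than 3 SD above or below the average of its plate-row segment, actives on both sides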;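 further: Alexa488 bead fluorescence after subtracting the streptavidin-only scavenger bead signal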
Target sequence (Q99759 whole entry, looked up): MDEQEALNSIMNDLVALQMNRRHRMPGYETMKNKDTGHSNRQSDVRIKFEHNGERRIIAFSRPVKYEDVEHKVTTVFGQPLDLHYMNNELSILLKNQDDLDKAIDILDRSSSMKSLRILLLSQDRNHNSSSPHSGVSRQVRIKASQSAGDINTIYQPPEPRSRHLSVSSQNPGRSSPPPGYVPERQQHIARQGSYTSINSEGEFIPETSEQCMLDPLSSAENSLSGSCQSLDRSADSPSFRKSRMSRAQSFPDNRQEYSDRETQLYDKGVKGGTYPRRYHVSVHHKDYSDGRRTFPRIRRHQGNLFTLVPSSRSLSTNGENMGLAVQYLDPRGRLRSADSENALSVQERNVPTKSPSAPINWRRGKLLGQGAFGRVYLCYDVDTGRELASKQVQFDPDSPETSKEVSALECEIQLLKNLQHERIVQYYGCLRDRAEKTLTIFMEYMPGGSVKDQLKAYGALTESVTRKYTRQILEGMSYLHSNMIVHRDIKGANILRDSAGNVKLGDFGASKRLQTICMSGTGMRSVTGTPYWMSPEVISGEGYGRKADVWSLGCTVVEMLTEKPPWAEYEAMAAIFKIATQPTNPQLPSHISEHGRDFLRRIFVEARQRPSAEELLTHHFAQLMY
MEKK2wt PB1 HTS = modulators of MEK5 binding to wildtype MEKK2, primary screen, biochemical, multiplex bead flow cytometry, Alexa488-MEK5 | Mitogen-activated protein kinase kinase kinase 2 (Homo sapiens), Q9Y2U5 | Alexa488-MEK5 binding to MEKK2 WT; actives lie on both sides | binding response (% of control), % at 10 µM | 1.1% of 290,000 active; in the data active means binding response below about 67% or above about 130%
MEKK2wt confirm = modulators of MEK5 binding to wildtype MEKK2, confirmation, biochemical, single concentration, multiplex bead flow cytometry; shares compounds with MEKK3 PB1 HTS; Alexa488-MEK5 binding to MEKK2 WT; actives lie on both sides; binding response (% of control), % at 10 µM; 2.4% of 5,900 active; AID 1892, 2009; in the data active means binding response below about 16% or above about 210%; inactive means in between
MEKK2mut-MEK5 = mutant MEKK2 PB1-MEK5 binding signal retest – biochemical, single concentration, multiplex bead flow cytometry, confirmation | shares compounds with MEKK3 PB1 HTS | Alexa488-MEK5 binding to MEKK2 mutant | percent response, % at 10 µM | 2% of 5,900 active; in the data active means percent response mostly above about 71%, no sharp cut-off; inactive means mostly below about 38%;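 further: higher means compound restores mutant binding toward wildtype level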
MEKK3 confirm = MEKK3 wild-type PB1 binding to MEK5, inhibitors, confirmation, biochemical, bead multiplex flow cytometry, single concentration, wildtype; shares compounds with MEKK3 PB1 HTS; Alexa488-MEK5 binding to MEKK3; hits give low values; binding response (% of control), % at 10 µM; 1.8% of 5,900 active; AID 1894, 2009;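 active means binding response below 72% of control, or above a set upper limit, though filed actives all read lower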;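 further: 100% = DMSO only wells and 0% = binding blocked by excess unlabeled MEK5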
Numbers without * were called inactive; [ ] = dose if it differs, or a comment.

O=C1CCN(CCc2ccccc2)CCN1[C@H](CSc1ccc(Br)cc1)Cc1ccccc1 was read as Pf gamet viab 20, MEKK2mut PB1 HTS 2, MEKK3 PB1 HTS 118, MEKK2wt PB1 HTS 154*, MEKK2wt confirm 142, MEKK2mut-MEK5 36 and MEKK3 confirm 105.
For COCCN(CC(=O)NCc1ccc(F)cc1)C(=O)CCC(=O)Nc1ccccn1 the results were Pf gamet viab 18, Arbovirus inh 8, MEKK2mut PB1 HTS -10, MEKK3 PB1 HTS 81*[inhibitor], MEKK2wt PB1 HTS 90, MEKK2wt confirm 102, MEKK2mut-MEK5 -5 and MEKK3 confirm 99.
Screening CCCCNS(=O)(=O)c1ccc2nc(SCC(N)=O)[nH]c2c1 returned Pf gamet viab 1, MEKK2mut PB1 HTS 2, MEKK3 PB1 HTS 98 and MEKK2wt PB1 HTS 101.
O=c1[nH]c(=S)[nH]c2c1C(c1cc([N+](=O)[O-])c(N3CCOCC3)cc1N1CCOCC1)O2 (centres undefined) was read as Pf gamet viab -73, Arbovirus inh 7, MEKK2mut PB1 HTS 5, MEKK3 PB1 HTS 142*, MEKK2wt PB1 HTS 125, MEKK2wt confirm 96, MEKK2mut-MEK5 -2 and MEKK3 confirm 99.
Nc1ccccc1NC(=O)c1ccccc1N was read as Arbovirus inh 6, MEKK2mut PB1 HTS -16, MEKK3 PB1 HTS 3.0*[inhibitor], MEKK2wt PB1 HTS 3.0*[inhibitor], MEKK2wt confirm 100, MEKK2mut-MEK5 -6 and MEKK3 confirm 103.
Screening Cc1nnc(SCc2ccccc2CSc2nnc(C)s2)s1 returned Pf gamet viab -14, Arbovirus inh 7, MEKK2mut PB1 HTS 0, MEKK3 PB1 HTS 130*, MEKK2wt PB1 HTS 113, MEKK2wt confirm 106, MEKK2mut-MEK5 7 and MEKK3 confirm 107.
Screening C#CCOCCOCCOCCNc1nc(N2CCN(C(=O)[C@H](CCCCN)n3cc(C(N)CO)nn3)CC2)nc(N2CCN(C(=O)[C@H](CCC(=O)O)n3cc(C(N)Cc4ccc(O)cc4)nn3)CC2)n1 (some centres undefined) returned MEKK2mut PB1 HTS 7, MEKK3 PB1 HTS 102 and MEKK2wt PB1 HTS 106.
Screening CCOC(=O)c1c(CSc2nc(C)cc(C)c2C#N)n(C)c2cc(Br)c(OC(C)=O)cc12 returned Pf gamet viab 5, Arbovirus inh -23, MEKK2mut PB1 HTS 1, MEKK3 PB1 HTS 101 and MEKK2wt PB1 HTS 96.
`Cc1nnc(-n2ncc(C#N)c2N)c2nn(-c3cccc(Cl)c3)c(C)c12` gave Pf gamet viab -6, Arbovirus inh 6, MEKK2mut PB1 HTS 2, MEKK3 PB1 HTS 95 and MEKK2wt PB1 HTS 97.
For C=CCN1C(=O)/C(=c2\sc3nc(=O)c(Cc4ccccc4)nn3c2=O)c2ccccc21 the results were Pf gamet viab -20, MEKK2mut PB1 HTS -2, MEKK3 PB1 HTS 95, MEKK2wt PB1 HTS -4.0*[inhibitor], MEKK2wt confirm 89, MEKK2mut-MEK5 -2 and MEKK3 confirm 91.
Screening O=C1CC(=C(c2ccccc2)c2ccccc2)C(=O)N1CCCCN1CCN(c2cccc(Cl)c2)CC1 returned Arbovirus inh 7, MEKK2mut PB1 HTS 21, MEKK3 PB1 HTS 102, MEKK2wt PB1 HTS 142*, MEKK2wt confirm 152, MEKK2mut-MEK5 37 and MEKK3 confirm 104.
Screening COc1ccc(CSc2ncn[nH]2)cc1[N+](=O)[O-] returned Pf gamet viab 3, Arbovirus inh 2, MEKK2mut PB1 HTS 0, MEKK3 PB1 HTS 100 and MEKK2wt PB1 HTS 97.
`Cc1ccccc1C(=O)NC1CCN(CC(=O)Nc2ccccc2Cl)CC1` gave Pf gamet viab 2, MEKK2mut PB1 HTS 5, MEKK3 PB1 HTS 100 and MEKK2wt PB1 HTS 104.
For COc1ccc(/C=N/Nc2ncnc3sc(C)c(C)c23)cc1 the results were Pf gamet viab -1, Arbovirus inh -24, MEKK2mut PB1 HTS 1, MEKK3 PB1 HTS 133*, MEKK2wt PB1 HTS 107, MEKK2wt confirm 106, MEKK2mut-MEK5 -3 and MEKK3 confirm 102.
`CCCCCC(=O)Cc1cc(O)cc2c1C(=O)Oc1cc(O)c(C(=O)O)c(CCCCC)c1O2` gave MEKK2mut PB1 HTS 4, MEKK3 PB1 HTS 101 and MEKK2wt PB1 HTS 99.
For COc1ccc(C(NC=O)c2cc(OC)c(OC)cc2Br)cc1OC (centres undefined) the results were Pf gamet viab 16, Arbovirus inh 2, MEKK2mut PB1 HTS -1, MEKK3 PB1 HTS 96 and MEKK2wt PB1 HTS 97.
Screening CC(C(=O)NCCN1C(=O)S/C(=C\c2cccs2)C1=O)N1C(=O)c2ccccc2C1=O (centres undefined) returned Pf gamet viab 8, Arbovirus inh 3, MEKK2mut PB1 HTS 0, MEKK3 PB1 HTS 146*, MEKK2wt PB1 HTS 107, MEKK2wt confirm 92, MEKK2mut-MEK5 -8 and MEKK3 confirm 92.
Screening O=C1Nc2ccccc2N(O)N1c1ccc(Cl)cc1 returned Pf gamet viab -11, Arbovirus inh 0, MEKK2mut PB1 HTS -3, MEKK3 PB1 HTS 100 and MEKK2wt PB1 HTS 94.
Screening O=C(NCc1nc(-c2ccc(Cl)cc2)no1)c1ccc2c(c1)OCO2 returned MEKK2mut PB1 HTS 0, MEKK3 PB1 HTS 102 and MEKK2wt PB1 HTS 100.
`Cc1ccc2c(C)c(C(=O)N(Cc3ccc(N(C)C)cc3)C3CCS(=O)(=O)C3)oc2c1` (centres undefined) gave MEKK2mut PB1 HTS 0, MEKK3 PB1 HTS 99 and MEKK2wt PB1 HTS 94.
Cc1ccc2nc(NC(=O)c3ccc(NS(=O)(=O)c4cccs4)cc3)sc2c1 was read as Pf gamet viab -12, Arbovirus inh -14, MEKK2mut PB1 HTS -1, MEKK3 PB1 HTS 136*, MEKK2wt PB1 HTS 101, MEKK2wt confirm 98, MEKK2mut-MEK5 -5 and MEKK3 confirm 97.
N/C(Cc1nc(-c2ccc(Cl)cc2)cs1)=N/O was read as Pf gamet viab -13, MEKK2mut PB1 HTS 6, MEKK3 PB1 HTS 104 and MEKK2wt PB1 HTS 98.
For c1ccc(Nc2nc(Nc3ccccc3)nc(N3CCNCC3)n2)cc1 the results were Pf gamet viab -1, MEKK2mut PB1 HTS 12, MEKK3 PB1 HTS 111, MEKK2wt PB1 HTS 154*, MEKK2wt confirm 136, MEKK2mut-MEK5 20 and MEKK3 confirm 106.
